TDP1 cell noCPT: qHTS for Inhibitors of human tyrosyl-DNA phosphodiesterase 1 (TDP1): qHTS in cells in absence of CPT; DT40 Tdp1-/- hTDP1 cells, no CPT, ATP luminescence, 48 h; Potency, µM (top dose mostly 46.2 µM), without a hit: at the highest dose activity change, negative = growth inhibition, actives largely listed as inhibitors; actives 15% (n = 420,000); also: potency is read from the fitted curve at half-maximal effect; nearly all actives have a fitted effect of over 55% in size
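Compound effects on proliferation are scored in DT40 Tdp1-/-;hTDP1 cells in the absence of CPT. ATP levels (CellTiter-Glo luminescence) are recorded after a ≥48 hr, 37 °C incubation.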
RORg inh: blocks mouse ROR gamma transcriptional activity; Potency, µM (doses to about 53.6 µM), without a hit: at the top dose activity change, negative = inhibition, hits mostly inhibitors; actives 5.4% (n = 310,000); Drosophila S2 Gal4-RORgamma UAS-luciferase reporter, 20 h; P51450; AID 2551; also: potency is read from the fitted curve at half-maximal effect; nearly all actives have a fitted effect of over 60% in size
Target sequence (P51450 whole entry, looked up, the tested form may be a part): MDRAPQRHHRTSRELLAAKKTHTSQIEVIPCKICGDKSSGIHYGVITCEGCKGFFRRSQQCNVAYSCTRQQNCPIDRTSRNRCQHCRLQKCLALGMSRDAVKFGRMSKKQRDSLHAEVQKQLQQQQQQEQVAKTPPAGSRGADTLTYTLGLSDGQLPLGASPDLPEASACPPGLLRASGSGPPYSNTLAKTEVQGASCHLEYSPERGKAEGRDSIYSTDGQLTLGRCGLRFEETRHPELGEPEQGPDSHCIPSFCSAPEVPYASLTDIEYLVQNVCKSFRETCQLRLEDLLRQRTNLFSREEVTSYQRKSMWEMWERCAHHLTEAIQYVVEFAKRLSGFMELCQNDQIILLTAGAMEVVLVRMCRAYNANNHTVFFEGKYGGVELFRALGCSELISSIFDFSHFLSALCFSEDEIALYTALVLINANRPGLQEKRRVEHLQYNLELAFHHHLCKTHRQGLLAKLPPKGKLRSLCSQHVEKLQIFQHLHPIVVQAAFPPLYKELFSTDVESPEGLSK
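Stably transfected Drosophila Schneider cells are the test system, with ROR gamma fused to Gal4 and luciferase under UAS control; luminescence is read after 20 hr of 700 uM copper sulfate induction at ambient temperature.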
ELG1 DNA repair: inhibitors of ELG1-dependent DNA repair in HEK293T cells | Potency, µM (titrated, usually from 46.1 µM), for the others: top-dose activity change, negative = inhibition, actives largely listed as inhibitors | AID 504467 | actives 2.3% (n = 330,000) | HEK293T ELG1-luciferase reporter, luminescence, 16 h; DNA damage induced by 5-fluorouridine; also: potency is read from the fitted curve at half-maximal effect; nearly all actives have a fitted effect of over 55% in size
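In this reporter screen, reduction of luminescence relative to DMSO vehicle indicated activity. Compounds and 5-fluorouridine were added together to 2,000 cells per well, incubated for 16 hr at 37 °C, then developed with ONE-Glo.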
DT40 TDP1 CPT: growth inhibition of DT40 Tdp1-/-;hTDP1 cells with camptothecin (screen for TDP1 inhibitors). chicken DT40 Tdp1-/-;hTDP1 cells + 20 nM CPT, ATP luminescence, 48 h. Potency, µM (highest dose often 46.2 µM), for inactives: at the highest dose activity change, negative = growth inhibition, most hits filed as inhibitors. actives 12% (n = 420,000). AID 686979; also: potency is read from the fitted curve at half-maximal effect; nearly all actives have a fitted effect of over 55% in size
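Cell growth measured by CellTiter-Glo luminescence after a minimum 48 h, 37 C compound exposure with 20 nM CPT in Tdp1-knockout DT40 cells stably expressing hTDP1, seeded 400/well; qHTS titration format.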
IL-1B inflam inh: inflammasome signaling inhibition, IL-1 beta readout; THP-1 LPS/ATP IL-1B secretion, AlphaLISA, 16 h; active compounds read low; activity change, % at 57.5 µM; actives 4.7% (n = 360,000); AID 743279; in the data active = activity change below about -50%; inconclusive = mostly about -30% to -49%
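Secreted IL-1B measured by AlphaLISA bead assay after 16 h compound exposure of THP-1 cells; compounds (final up to 57.5 uM) added 1 h before LPS (250 ng/mL) and ATP (1.25 mM) stimulation; lower signal means less secretion.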
Gal4-VP16 FLuc: Gal4-VP16 reporter inhibition counter-screen. actives 3.5% (n = 310,000). Drosophila S2 Gal4-VP16 UAS-luciferase, luminescence, 20 h. Potency, µM (series often up to 53.6 µM), inactives show at the highest dose activity, negative = inhibition, actives largely listed as inhibitors;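 also: Gal4-VP16 expression switched on by copper sulfate through the metallothionein promoter; potency is read from the fitted curve at half-maximal effect; nearly all actives have a fitted effect of over 50% in size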
The depositor's hits bear a star. Rows were chosen to be rich in hits. Some 21% of all compounds tested hit in one or more screens of this group. Unless noted, calls follow the shape of the dose curve; as a rule, active = well fitted curve in the direction sought with a large enough effect; inconclusive = small, poorly fitted or top-dose-only effect, or another doubt; inactive = no such curve, though single readings can be large; an effect the other way counts as inactive or inconclusive. % is scaled to controls: 0 for no effect and ±100 for the full control effect.

What do the screens show for `CC(C)N(C(=O)CN1CCC(c2nc3ccccc3[nH]2)CC1)C(C)C`?
TDP1 cell noCPT: -28.3%; RORg inh: -12.1%; ELG1 DNA repair: 4.5%; DT40 TDP1 CPT: -1.6%; IL-1B inflam inh: -4.0; Gal4-VP16 FLuc: -6.2%

Results for COc1ccc(CN=C(N)N=C(N)N)cc1Cl ?
TDP1 cell noCPT: 20.6µM*; RORg inh: 2.0%; ELG1 DNA repair: inconclusive; DT40 TDP1 CPT: inconclusive; IL-1B inflam inh: 4.9; Gal4-VP16 FLuc: -4.8%

What do the screens show for `COc1ccc(-c2cc(C(=O)N/N=C/c3cccnc3)c3cc(C)cc(C)c3n2)cc1`?
TDP1 cell noCPT: 8.2µM*; RORg inh: -3.9%; ELG1 DNA repair: inconclusive; DT40 TDP1 CPT: 18.4µM*; IL-1B inflam inh: inactive; Gal4-VP16 FLuc: inconclusive

Results for CC1(C)OCC(CNC(=O)c2[nH]c(C(F)(F)F)nc2-c2ccccc2)O1 (stereo unspecified) ?
TDP1 cell noCPT: 2.8%; DT40 TDP1 CPT: -13.9%; IL-1B inflam inh: -7.9

How did CCOc1ccccc1CNC(=O)CCCn1c(=O)c2cccn2c2ccc(F)cc21 do in these assays?
TDP1 cell noCPT: 11.6µM*; DT40 TDP1 CPT: inconclusive

What do the screens show for `CCOC(=O)c1[nH]c2ccc(Br)cc2c1NC(=O)CCN1CCCC(C)(C)C1`?
TDP1 cell noCPT: 25.9µM*; RORg inh: 34.1%; ELG1 DNA repair: 3.9%; DT40 TDP1 CPT: inconclusive; IL-1B inflam inh: -11.3; Gal4-VP16 FLuc: -22.7%

How did O=C(CSc1nnc(-c2ccccc2O)o1)N1CCc2ccccc2C1 do in these assays?
TDP1 cell noCPT: inconclusive; RORg inh: 10µM*; ELG1 DNA repair: -29.2%; DT40 TDP1 CPT: inconclusive; IL-1B inflam inh: -4.0; Gal4-VP16 FLuc: inconclusive

Results for Cc1cccc(NC(=O)CN(C)C(=O)/C=C/c2ccccc2)c1C ?
TDP1 cell noCPT: -25.8%; ELG1 DNA repair: 13.3%; DT40 TDP1 CPT: 8.4%; IL-1B inflam inh: -16.5

Results for COc1ccccc1NC(=O)CN1C(=O)CC(c2ccc(C)c(C)c2)=Nc2ccccc21 ?
TDP1 cell noCPT: 23.1µM*; DT40 TDP1 CPT: 23.1µM*

How did C=CCCC(=O)N1C[C@H]2CON(C)[C@H]2C[C@H]1c1cccc(Br)c1 do in these assays?
TDP1 cell noCPT: -11.5%; DT40 TDP1 CPT: 1.4%; IL-1B inflam inh: 18.8

How did N#Cc1c(C(F)(F)F)cc(-c2ccc(F)cc2)[nH]c1=O do in these assays?
TDP1 cell noCPT: -12.0%; RORg inh: inconclusive; ELG1 DNA repair: 18.3µM*; DT40 TDP1 CPT: -2.0%; IL-1B inflam inh: 91.1; Gal4-VP16 FLuc: -5.3%

Results for COC(=O)C(c1ccc(OC)c(OC)c1)C1c2ccccc2C=C(C)N1C(=O)OC (stereo unspecified) ?
RORg inh: 34.8%; Gal4-VP16 FLuc: -9.6%

How did Fc1ccc(Nc2ccnc(C(F)(F)F)c2)cc1 do in these assays?
TDP1 cell noCPT: -9.9%; RORg inh: 5.6%; ELG1 DNA repair: inconclusive; DT40 TDP1 CPT: inconclusive; IL-1B inflam inh: -4.2; Gal4-VP16 FLuc: -5.7%

How did Cc1ccc(-c2nn(-c3ccccc3)cc2NC(=O)c2ccccc2)cc1 do in these assays?
TDP1 cell noCPT: 20.6µM*; RORg inh: 5.5%; ELG1 DNA repair: -5.7%; DT40 TDP1 CPT: 20.6µM*; IL-1B inflam inh: inconclusive; Gal4-VP16 FLuc: -9.6%

What do the screens show for `CC(=O)c1ccc(C(=O)N2CCCC(N3CCN(c4ccc(F)cc4)CC3)C2)s1` (stereo unspecified)?
TDP1 cell noCPT: inconclusive; RORg inh: -2.9%; ELG1 DNA repair: 0.0%; DT40 TDP1 CPT: inconclusive; IL-1B inflam inh: inactive; Gal4-VP16 FLuc: -9.2%

Results for CC(C)(C)OC(=O)N/N=C/c1c[nH]c2ccccc12 ?
TDP1 cell noCPT: -21.2%; RORg inh: 13.6%; ELG1 DNA repair: inconclusive; DT40 TDP1 CPT: 2.3%; IL-1B inflam inh: 8.0; Gal4-VP16 FLuc: -8.0%

Results for CCCCNc1nc2c(-c3cccc(C)c3)nnn2c2ccccc12 ?
TDP1 cell noCPT: -18.5%; DT40 TDP1 CPT: -20.2%

How did CN1CCN(C2(CNC(=O)c3ccc(C(C)(C)C)cc3)CCCCC2)CC1 do in these assays?
TDP1 cell noCPT: 16.4µM*; DT40 TDP1 CPT: inconclusive

How did Cc1csc(NC(=O)c2c(-c3ccccc3)noc2C)n1 do in these assays?
TDP1 cell noCPT: inconclusive; RORg inh: 12.5%; ELG1 DNA repair: -3.6%; DT40 TDP1 CPT: 0.0%; IL-1B inflam inh: 52.1; Gal4-VP16 FLuc: 2.5%

How did COc1ccccc1NC(=O)N(C)C[C@@H]1OCc2cn(nn2)CCCC(=O)N([C@H](C)CO)C[C@H]1C do in these assays?
TDP1 cell noCPT: 14.6%; DT40 TDP1 CPT: 8.7%; IL-1B inflam inh: -12.3

What do the screens show for `COCCNC(=O)c1cnc2sc(N3CCC(C)CC3)nn2c1=O`?
TDP1 cell noCPT: -5.3%; DT40 TDP1 CPT: -5.3%

How did COC(=O)c1c(-c2cccs2)csc1NC(=O)c1cc(OC)cc(OC)c1 do in these assays?
TDP1 cell noCPT: inconclusive; DT40 TDP1 CPT: 16.4µM*

What do the screens show for `CC(=O)Nc1ccc(NC(=O)c2ccccc2Nc2ccccc2)cc1`?
TDP1 cell noCPT: inconclusive; RORg inh: -1.4%; ELG1 DNA repair: 9.3%; DT40 TDP1 CPT: inconclusive; IL-1B inflam inh: -4.4; Gal4-VP16 FLuc: -3.7%
